Only a selection was taken, and hits are over-represented in it overall.
Glyco luc inh – blocks N-linked glycosylation in D54 reporter cells; reporter increase, % at 12.5 µM; AID 588692; D54 ERlucT glycosylation luciferase reporter, 24 h; percent of 100 nM tunicamycin response; actives 0.23% (n = 360,000);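 active = mean luciferase reporter signal, scaled so untreated is 0 and the glycosylation-blocking control 100, at or above a set limit in every replicate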;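 also: luciferase carries N-glycosylation sites so blocking glycosylation raises the light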
DENV2 CPE rescue – DENV2-induced cell death inhibition | actives 1.7% (n = 350,000) | AID 651640 | DENV2-infected cells, cytopathic effect rescue, plate reader | CPE inhibition, % at 9.99 µM; in the data active = CPE inhibition above about 20%, passing the limit was not always enough; tested in BHK-21 cells
Rtt109 Vps75 – C. albicans Rtt109 histone acetyltransferase inhibition; Q5AAJ8; purified Rtt109/Vps75, ThioGlo CoA-SH fluorescence, 4 h; inhibition, % at 34.9 µM; actives 0.16% (n = 330,000); AID 540336;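 active = inhibition of at least 50% in every replicate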
Target sequence (Q5AAJ8 whole entry, looked up): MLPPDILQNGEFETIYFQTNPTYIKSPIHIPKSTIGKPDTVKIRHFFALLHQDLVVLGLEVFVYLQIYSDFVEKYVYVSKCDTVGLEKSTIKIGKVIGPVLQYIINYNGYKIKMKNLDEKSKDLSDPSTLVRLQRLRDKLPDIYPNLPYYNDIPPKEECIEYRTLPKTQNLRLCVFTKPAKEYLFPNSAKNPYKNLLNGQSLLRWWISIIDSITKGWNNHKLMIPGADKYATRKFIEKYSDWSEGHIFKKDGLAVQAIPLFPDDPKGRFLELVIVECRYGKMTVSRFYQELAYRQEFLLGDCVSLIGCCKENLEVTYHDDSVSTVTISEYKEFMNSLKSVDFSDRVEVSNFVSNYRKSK
PglD inh – PglD (C. jejuni) enzyme inhibition; purified PglD enzyme, DTNB colorimetric CoA detection; inhibition, % at 12.5 µM; actives 0.098% (n = 360,000); in the data active = inhibition above about 16%, passing the limit was not always enough
Of the large screens only hits and unclear results are named; the others gave an inactive call; ! = a repeat was not active.

CC(=O)NCC(=O)OCC(=O)c1ccc(Br)cc1	none (no result: DENV2 CPE rescue)
Cc1noc(C)c1S(=O)(=O)N(C)C[C@H]1OCCCC[C@@H](C)Oc2ccc(NC(=O)Nc3ccc4c(c3)OCO4)cc2C(=O)N([C@@H](C)CO)C[C@H]1C	DENV2 CPE rescue 86 (no result: Glyco luc inh, Rtt109 Vps75)
C[C@H]1CN([C@@H](C)CO)C(=O)c2cc(NC(=O)Nc3ccc(F)cc3)ccc2O[C@H]1CN(C)Cc1ccccc1	DENV2 CPE rescue 24.5 (no result: Glyco luc inh, Rtt109 Vps75)
Cc1noc(C)c1NC(=O)N(C)C[C@H]1OCCCC[C@@H](C)Oc2ccc(NS(=O)(=O)c3ccccc3)cc2C(=O)N([C@H](C)CO)C[C@H]1C	DENV2 CPE rescue 69.9 (no result: Glyco luc inh, Rtt109 Vps75)
Cc1c(NC(=O)C(C)OC(=O)c2cc(Cl)ccc2O)c(=O)n(-c2ccccc2)n1C (stereo not drawn)	DENV2 CPE rescue 31
O=C(NC1C=CS(=O)(=O)C1)c1sc2ccccc2c1Cl (stereo not drawn)	Glyco luc inh 31.6 (no result: DENV2 CPE rescue)
CC(C)C#Cc1ccc([C@@H]2[C@@H](CO)N3CCCCN(C(=O)Nc4ccccc4)C[C@@H]23)cc1	none (no result: Glyco luc inh, Rtt109 Vps75)
COc1ccc(S(=O)(=O)Nc2ccc3c(c2)C(=O)N([C@@H](C)CO)C[C@@H](C)[C@@H](CN(C)Cc2ccncc2)OCCCC[C@H](C)O3)cc1	DENV2 CPE rescue 37 (no result: Glyco luc inh, Rtt109 Vps75)
Cc1cc(NC(=O)CCCn2nc([N+](=O)[O-])cc2C)no1	none
CCOC(=O)C1=C(C)N(CCC(=O)O)C(=O)NC1c1ccccc1Cl (stereo not drawn)	none
CN1C(=O)c2cc(NC(=O)C3CCCC3)ccc2OC[C@H]2O[C@H](CC(=O)NCC3CC3)CC[C@H]21	none (no result: Glyco luc inh, Rtt109 Vps75)
O=C(c1cn(Cc2ccccc2)nc1-c1ccccc1)N1CCN(c2ccccn2)CC1	Glyco luc inh 51 (no result: PglD inh)
CCc1ccc(/C=C2\SC(=S)N(CCC(=O)Nc3cc(C)on3)C2=O)cc1	none (no result: Rtt109 Vps75, PglD inh)
CC(=O)N1[C@H](CO)[C@@H](c2ccccc2)[C@H]1CN(CC(C)C)C(=O)c1ccccn1	none (no result: Glyco luc inh, Rtt109 Vps75)
O=C(NC[C@H]1[C@H](c2ccccc2)[C@@H](CO)N1Cc1cccnc1)c1ccccn1	DENV2 CPE rescue 37.9 (no result: Glyco luc inh, Rtt109 Vps75)
CO[C@H]1CN(C)C(=O)c2cc(NC(C)=O)ccc2OC[C@@H](C)N(C(=O)c2cccnc2)C[C@@H]1C	none (no result: Glyco luc inh, Rtt109 Vps75)
Cc1ccc(C)c(NC(=O)CN2C(=O)C3CC=CCC3C2=O)c1 (stereo not drawn)	DENV2 CPE rescue 45 (no result: Rtt109 Vps75)
CNC[C@H]1Oc2ccc(NS(=O)(=O)c3ccc(Cl)cc3)cc2CC(=O)N([C@@H](C)CO)C[C@@H]1C	DENV2 CPE rescue 27 (no result: Glyco luc inh, Rtt109 Vps75)
CN(C[C@@H]1[C@@H](c2ccccc2)[C@H](CO)N1C(=O)C1CC1)C(=O)c1ccccn1	DENV2 CPE rescue 54.0 (no result: Glyco luc inh, Rtt109 Vps75)
CO[C@H]1CN(C)C(=O)c2ccc(NC(=O)C3CC3)cc2OC[C@H](C)N(C(=O)NC(C)C)C[C@@H]1C	none (no result: Glyco luc inh, Rtt109 Vps75)
C[C@@H]1CN([C@@H](C)CO)C(=O)c2cc(NC(=O)c3ccncc3)ccc2O[C@@H]1CN(C)C	none (no result: Glyco luc inh, Rtt109 Vps75)
COc1ccc2c3c([nH]c2c1)[C@H](CO)N(C(=O)CN1CCOCC1)CC31CCN(Cc2ccccc2)CC1	none (no result: Glyco luc inh, Rtt109 Vps75, PglD inh)
COc1cccc(S(=O)(=O)N2C[C@H](O)COC[C@H]3O[C@@H](CC(=O)N4CCOCC4)CC[C@@H]32)c1	none (no result: Glyco luc inh, Rtt109 Vps75)
C[C@@H]1CN([C@@H](C)CO)C(=O)c2cc(NS(=O)(=O)c3ccc(Cl)cc3)ccc2O[C@@H](C)CCCCO[C@@H]1CN(C)C(=O)CCCN(C)C	DENV2 CPE rescue 20.4 (no result: Glyco luc inh, Rtt109 Vps75)
O=C(c1ccccc1)N1CC(=O)N2[C@H](CO)[C@@H](c3ccc(C#Cc4ccccc4)cc3)[C@@H]2C1	DENV2 CPE rescue 21 (no result: Glyco luc inh, Rtt109 Vps75, PglD inh)
O=C(c1cc(-c2ccc(Cl)c(Cl)c2)on1)N1CCOCC1	none
COC(=O)[C@@H]1[C@@H](CO)[C@@H]2Cn3c(ccc(C4=CCCC4)c3=O)[C@@H]2N1C(=O)Cc1cccnc1	none (no result: Glyco luc inh, Rtt109 Vps75)
CCN(C[C@H]1[C@H](c2ccccc2)[C@@H](CO)N1CC1CC1)C(=O)c1ccccn1	DENV2 CPE rescue 21.0 (no result: Glyco luc inh, Rtt109 Vps75)
COc1ccc(NC(=O)c2nc3ccccc3s2)cc1	Rtt109 Vps75 53.6 (no result: PglD inh)
COc1ccccc1CN1C[C@H](C)[C@H](OC)CN(C)C(=O)c2ccc(NC(C)=O)cc2OC[C@H]1C	DENV2 CPE rescue 43.3 (no result: Glyco luc inh, Rtt109 Vps75)
CCCC(=O)Nc1ccc2c(c1)C(=O)N(C)C[C@H](OC)[C@H](C)CN(Cc1ccc(-c3ccccn3)cc1)[C@@H](C)CO2	DENV2 CPE rescue 28.3 (no result: Glyco luc inh, Rtt109 Vps75)
Cc1ccc(S(=O)(=O)c2nc(-c3ccccc3)oc2N2CCC(C(N)=O)CC2)cc1	Rtt109 Vps75 56
Cc1cc(C)c2c(N)c(S(=O)(=O)c3ccccc3)sc2n1	none (no result: DENV2 CPE rescue)
CCN1/C(=C/C=C/c2sc3ccccc3[n+]2CC)Sc2ccccc21	Rtt109 Vps75 66 (no result: DENV2 CPE rescue)
c1cc(-c2ccc(N3CCOCC3)cc2)n2cnnc2c1	DENV2 CPE rescue 24.3 (no result: Rtt109 Vps75)
O=C(C[C@@H]1CC[C@H]2[C@@H](COC[C@H](O)CN2C(=O)c2cccnc2)O1)NCc1ccc(-c2ccccc2)cc1	none (no result: Glyco luc inh, Rtt109 Vps75)
COc1ccc2c3c(n(C)c2c1)[C@H](CO)N(S(C)(=O)=O)CC31CCN(C(=O)c2ccccn2)CC1	DENV2 CPE rescue 77 (no result: Glyco luc inh, Rtt109 Vps75, PglD inh)
CCN(C[C@H]1[C@H](c2ccccc2)[C@H](CO)N1CC1CC1)C(=O)c1ccccn1	none (no result: Glyco luc inh, Rtt109 Vps75)
CNC[C@@H]1Oc2ccc(NS(=O)(=O)c3ccc(Cl)cc3)cc2CC(=O)N([C@H](C)CO)C[C@@H]1C	none (no result: Glyco luc inh, Rtt109 Vps75)
C[C@H]1CCCCO[C@H](CN(C)CC2CCCCC2)[C@@H](C)CN([C@@H](C)CO)C(=O)c2cc(NC(=O)Nc3cccc4ccccc34)ccc2O1	none (no result: Glyco luc inh, Rtt109 Vps75)
COc1ccc(S(=O)(=O)N(C)C[C@@H]2Oc3c(NC(=O)CCCCCC(=O)Nc4ccccc4N)cccc3C(=O)N([C@H](C)CO)C[C@@H]2C)cc1	DENV2 CPE rescue 36 (no result: Glyco luc inh, Rtt109 Vps75, PglD inh)
COc1ccc(COC[C@@]23Oc4ccccc4[C@@H](NC(=O)N2C)[C@H]3CO)cc1	none (no result: Glyco luc inh, Rtt109 Vps75)
CS(=O)(=O)c1ccc(Sc2nc3ccccc3s2)c([N+](=O)[O-])c1	Glyco luc inh 40 (no result: DENV2 CPE rescue)
C[C@H]1CCCCO[C@@H](CN(C)Cc2ccncc2)[C@@H](C)CN([C@@H](C)CO)C(=O)c2cc(NS(=O)(=O)c3ccc(F)cc3)ccc2O1	none (no result: Glyco luc inh, Rtt109 Vps75)
C/C=C/c1cnc2c(c1)C(=O)N([C@H](C)CO)C[C@H](C)[C@@H](CN(C)C(=O)Cc1ccccc1)O2	none (no result: Glyco luc inh, Rtt109 Vps75)
CCC(OC(=O)c1ccco1)C(=O)NCc1ccc(C)cc1 (stereo not drawn)	none (no result: DENV2 CPE rescue)
CO[C@@H]1CN(C)C(=O)c2ccc(NC(=O)C3CC3)cc2OC[C@@H](C)N(Cc2cccnc2)C[C@H]1C	none (no result: Glyco luc inh, Rtt109 Vps75)
COc1ccc(S(=O)(=O)N(C)C[C@H]2Oc3c(NC(=O)CCCCCC(=O)Nc4ccccc4N)cccc3C(=O)N([C@@H](C)CO)C[C@@H]2C)cc1	DENV2 CPE rescue 32 (no result: Glyco luc inh, Rtt109 Vps75, PglD inh)
CCC(N=c1cc(-c2ccc(OC)cc2)oc2ccc(C)cc12)C(=O)O (stereo not drawn)	none (no result: DENV2 CPE rescue, PglD inh)
COc1ccccc1NC(=O)N1CCN(c2ccccn2)CC1	DENV2 CPE rescue 31
COCC#Cc1cnc2c(c1)C(=O)N([C@H](C)CO)C[C@H](C)[C@H](CN(C)C(=O)C1CCC1)O2	none (no result: Glyco luc inh, Rtt109 Vps75)
CCC(=O)N(CC)C[C@H]1[C@H](c2ccccc2)[C@@H](CO)N1C(C)=O	none (no result: Glyco luc inh, Rtt109 Vps75)
O=C1OC(c2ccccc2)(N(Nc2ccccc2)c2ccccc2)c2ccccc21 (stereo not drawn)	DENV2 CPE rescue 24 (no result: Rtt109 Vps75)
C[C@H]1CN([C@@H](C)CO)C(=O)c2cc(NS(=O)(=O)c3ccc(Cl)cc3)ccc2O[C@H]1CN(C)S(=O)(=O)c1cccs1	DENV2 CPE rescue 21.9 (no result: Glyco luc inh, Rtt109 Vps75)
C[C@@H]1CN([C@@H](C)CO)C(=O)c2cc(NC(=O)c3ccncc3)ccc2O[C@@H](C)CCCCO[C@H]1CN(C)C(=O)NC1CCCCC1	none (no result: Glyco luc inh, Rtt109 Vps75)
CNC[C@H]1Oc2ccc(NC(=O)NC(C)C)cc2C(=O)N([C@@H](C)CO)C[C@@H]1C	DENV2 CPE rescue 28.3 (no result: Glyco luc inh, Rtt109 Vps75)
Cc1ccc(S(=O)(=O)N(CC(=O)NCc2ccc(F)cc2)C(=O)N2CCN(C)CC2)cc1	DENV2 CPE rescue 31.0
O=S(=O)(N[C@@H]1CC[C@@H](CCn2cc(C3CC3)nn2)O[C@@H]1CO)c1ccc(F)cc1	none (no result: Glyco luc inh, Rtt109 Vps75)

Screening results from PubChem BioAssay.
